Reference: ChEMBL document CHEMBL1961873, “Compounds: GSK PKIS; Assays: Nanosyn kinase panel” (2012)

Columns and labels:
[1] = molecular target: Tyrosine-protein kinase SYK (Homo sapiens) (UniProt P43405); details: at 1 µM
[2] = molecular target: T1, Tyrosine-protein kinase Tec (Homo sapiens) (UniProt P42680); details: at 0.1 µM
T1 sequence (whole entry): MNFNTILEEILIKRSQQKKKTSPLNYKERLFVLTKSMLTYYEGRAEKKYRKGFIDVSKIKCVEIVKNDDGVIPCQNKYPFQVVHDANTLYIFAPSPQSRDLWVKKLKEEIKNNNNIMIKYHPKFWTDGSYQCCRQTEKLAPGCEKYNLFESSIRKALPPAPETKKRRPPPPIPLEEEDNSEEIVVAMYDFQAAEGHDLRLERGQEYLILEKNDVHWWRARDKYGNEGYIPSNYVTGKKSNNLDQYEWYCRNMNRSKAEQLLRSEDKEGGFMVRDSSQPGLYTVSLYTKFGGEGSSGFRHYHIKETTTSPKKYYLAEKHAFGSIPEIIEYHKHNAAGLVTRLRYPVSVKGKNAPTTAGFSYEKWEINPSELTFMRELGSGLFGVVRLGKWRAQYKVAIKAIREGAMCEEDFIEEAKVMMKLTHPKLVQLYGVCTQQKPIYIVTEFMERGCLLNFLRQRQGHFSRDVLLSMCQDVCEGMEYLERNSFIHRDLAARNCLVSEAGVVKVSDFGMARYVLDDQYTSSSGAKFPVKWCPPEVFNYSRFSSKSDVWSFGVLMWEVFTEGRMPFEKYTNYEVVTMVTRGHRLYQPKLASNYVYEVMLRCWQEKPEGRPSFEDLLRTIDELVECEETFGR

[3] = molecular target: T1, Tyrosine-protein kinase Tec (Homo sapiens); details: at 1 µM
[4] = molecular target: Angiopoietin-1 receptor (Homo sapiens) (UniProt Q02763); details: at 0.1 µM
Chain of Angiopoietin-1 receptor (Homo sapiens) (Q02763 whole entry): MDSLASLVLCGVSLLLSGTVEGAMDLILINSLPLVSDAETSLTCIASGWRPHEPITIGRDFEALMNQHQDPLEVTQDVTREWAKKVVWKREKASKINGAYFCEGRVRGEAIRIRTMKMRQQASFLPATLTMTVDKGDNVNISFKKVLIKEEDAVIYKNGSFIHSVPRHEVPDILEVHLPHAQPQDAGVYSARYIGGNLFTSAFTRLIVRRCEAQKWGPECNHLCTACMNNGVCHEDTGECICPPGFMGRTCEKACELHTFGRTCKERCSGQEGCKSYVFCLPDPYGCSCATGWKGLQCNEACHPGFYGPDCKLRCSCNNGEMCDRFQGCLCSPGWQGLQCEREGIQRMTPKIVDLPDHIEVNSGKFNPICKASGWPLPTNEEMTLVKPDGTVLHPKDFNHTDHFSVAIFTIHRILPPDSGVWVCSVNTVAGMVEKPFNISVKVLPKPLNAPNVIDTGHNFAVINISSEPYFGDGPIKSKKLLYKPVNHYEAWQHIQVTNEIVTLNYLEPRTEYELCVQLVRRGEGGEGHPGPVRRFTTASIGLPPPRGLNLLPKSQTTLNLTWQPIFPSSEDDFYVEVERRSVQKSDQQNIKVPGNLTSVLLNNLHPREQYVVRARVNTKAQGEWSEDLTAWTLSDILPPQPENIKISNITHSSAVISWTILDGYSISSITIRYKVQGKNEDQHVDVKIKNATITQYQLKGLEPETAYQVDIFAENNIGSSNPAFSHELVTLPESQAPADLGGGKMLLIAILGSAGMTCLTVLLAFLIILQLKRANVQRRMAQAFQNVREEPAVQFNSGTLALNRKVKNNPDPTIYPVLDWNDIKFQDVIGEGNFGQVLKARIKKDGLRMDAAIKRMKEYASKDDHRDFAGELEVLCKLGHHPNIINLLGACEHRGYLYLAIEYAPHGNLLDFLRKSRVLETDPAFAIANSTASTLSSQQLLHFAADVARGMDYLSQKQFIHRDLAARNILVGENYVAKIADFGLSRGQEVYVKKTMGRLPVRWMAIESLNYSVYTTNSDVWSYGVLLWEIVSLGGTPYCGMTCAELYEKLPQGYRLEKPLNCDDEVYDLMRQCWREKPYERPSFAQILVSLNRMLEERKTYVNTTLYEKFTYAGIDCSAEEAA

[5] = molecular target: Angiopoietin-1 receptor (Homo sapiens) (UniProt Q02763); details: at 1 µM
[6] = molecular target: T2, Non-receptor tyrosine-protein kinase TNK1 (Homo sapiens) (UniProt Q13470); details: at 0.1 µM
T2 sequence (whole entry): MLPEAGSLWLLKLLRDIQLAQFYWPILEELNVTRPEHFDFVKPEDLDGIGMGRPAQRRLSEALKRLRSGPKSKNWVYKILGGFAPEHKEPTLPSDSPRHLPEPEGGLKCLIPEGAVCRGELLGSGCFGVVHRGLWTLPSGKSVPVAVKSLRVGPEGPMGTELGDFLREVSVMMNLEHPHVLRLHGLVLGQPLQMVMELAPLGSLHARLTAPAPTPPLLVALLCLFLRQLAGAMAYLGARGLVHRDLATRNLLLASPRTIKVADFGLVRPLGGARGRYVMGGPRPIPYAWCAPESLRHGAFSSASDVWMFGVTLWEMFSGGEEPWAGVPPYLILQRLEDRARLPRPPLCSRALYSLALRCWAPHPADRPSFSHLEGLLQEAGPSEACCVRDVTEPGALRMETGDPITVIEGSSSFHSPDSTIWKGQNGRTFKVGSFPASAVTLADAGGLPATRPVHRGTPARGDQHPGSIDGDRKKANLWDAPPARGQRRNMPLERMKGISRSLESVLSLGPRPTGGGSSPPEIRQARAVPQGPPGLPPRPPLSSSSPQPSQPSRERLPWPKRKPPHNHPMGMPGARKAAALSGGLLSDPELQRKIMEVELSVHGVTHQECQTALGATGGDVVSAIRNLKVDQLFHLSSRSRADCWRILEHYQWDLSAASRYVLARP

[7] = molecular target: T2, Non-receptor tyrosine-protein kinase TNK1 (Homo sapiens); details: at 1 µM
[8] = molecular target: Activated CDC42 kinase 1 (Homo sapiens) (UniProt Q07912); details: at 0.1 µM
Chain of Activated CDC42 kinase 1 (Homo sapiens) (Q07912 whole entry, looked up): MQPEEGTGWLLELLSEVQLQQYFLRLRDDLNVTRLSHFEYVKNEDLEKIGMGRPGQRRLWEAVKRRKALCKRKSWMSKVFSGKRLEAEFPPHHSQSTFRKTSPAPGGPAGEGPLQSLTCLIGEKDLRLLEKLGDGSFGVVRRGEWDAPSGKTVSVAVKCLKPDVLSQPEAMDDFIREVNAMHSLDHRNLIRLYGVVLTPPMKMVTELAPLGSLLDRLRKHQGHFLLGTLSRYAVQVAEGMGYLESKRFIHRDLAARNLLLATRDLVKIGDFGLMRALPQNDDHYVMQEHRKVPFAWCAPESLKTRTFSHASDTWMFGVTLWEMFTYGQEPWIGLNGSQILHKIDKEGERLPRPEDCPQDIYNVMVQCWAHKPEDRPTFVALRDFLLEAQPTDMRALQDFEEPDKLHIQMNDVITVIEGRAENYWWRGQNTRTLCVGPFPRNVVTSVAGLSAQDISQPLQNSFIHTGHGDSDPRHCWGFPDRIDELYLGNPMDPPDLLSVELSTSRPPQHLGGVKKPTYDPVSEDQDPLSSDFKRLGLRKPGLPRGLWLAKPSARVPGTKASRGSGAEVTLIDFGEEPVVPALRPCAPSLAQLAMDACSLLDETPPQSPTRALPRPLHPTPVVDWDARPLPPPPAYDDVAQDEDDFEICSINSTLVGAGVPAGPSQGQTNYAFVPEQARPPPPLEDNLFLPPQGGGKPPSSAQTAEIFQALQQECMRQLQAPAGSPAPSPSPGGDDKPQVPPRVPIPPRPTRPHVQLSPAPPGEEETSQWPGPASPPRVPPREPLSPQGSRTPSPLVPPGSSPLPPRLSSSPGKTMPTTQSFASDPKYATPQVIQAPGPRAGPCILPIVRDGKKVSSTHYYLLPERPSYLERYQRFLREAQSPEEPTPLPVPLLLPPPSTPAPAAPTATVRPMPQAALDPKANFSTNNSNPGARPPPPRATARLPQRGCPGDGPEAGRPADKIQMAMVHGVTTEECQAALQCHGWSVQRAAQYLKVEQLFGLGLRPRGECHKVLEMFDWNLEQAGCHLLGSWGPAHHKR

[9] = molecular target: Activated CDC42 kinase 1 (Homo sapiens) (UniProt Q07912); details: at 1 µM
[10] = molecular target: High affinity nerve growth factor receptor (Homo sapiens) (UniProt P04629); details: at 0.1 µM;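 also: each value is a mean of replicate percent inhibition readings against TRKA kinase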
Chain of High affinity nerve growth factor receptor (Homo sapiens) (P04629 33-796 limits assumed): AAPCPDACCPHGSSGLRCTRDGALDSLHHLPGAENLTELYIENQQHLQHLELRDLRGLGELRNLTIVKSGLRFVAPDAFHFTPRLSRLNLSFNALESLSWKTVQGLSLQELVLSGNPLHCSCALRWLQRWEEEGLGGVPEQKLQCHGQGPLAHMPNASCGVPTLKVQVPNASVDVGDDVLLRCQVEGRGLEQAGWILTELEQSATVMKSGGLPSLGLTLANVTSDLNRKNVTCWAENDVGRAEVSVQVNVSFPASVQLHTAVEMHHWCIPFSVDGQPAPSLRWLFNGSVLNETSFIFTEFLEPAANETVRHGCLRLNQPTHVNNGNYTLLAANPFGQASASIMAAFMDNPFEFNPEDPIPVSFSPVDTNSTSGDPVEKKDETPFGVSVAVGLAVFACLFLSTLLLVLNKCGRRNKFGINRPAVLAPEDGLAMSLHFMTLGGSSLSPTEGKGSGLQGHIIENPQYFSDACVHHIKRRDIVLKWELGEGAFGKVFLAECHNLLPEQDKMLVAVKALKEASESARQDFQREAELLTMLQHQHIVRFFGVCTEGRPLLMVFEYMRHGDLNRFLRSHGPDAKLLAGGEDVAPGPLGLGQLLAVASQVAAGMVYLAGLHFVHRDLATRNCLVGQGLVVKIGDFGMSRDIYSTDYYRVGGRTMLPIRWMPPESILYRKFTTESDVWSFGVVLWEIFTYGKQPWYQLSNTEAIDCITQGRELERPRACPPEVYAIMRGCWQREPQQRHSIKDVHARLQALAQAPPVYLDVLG

Compound | inhibition [1] | inhibition [2] | inhibition [3] | inhibition [4] | inhibition [5] | inhibition [6] | inhibition [7] | inhibition [8] | inhibition [9] | inhibition [10]
COc1ccc(-c2ccc3c(NC(=O)C4CC4)n[nH]c3n2)cc1 | -2.02% | 0.87% | 2.47% | 2.75% | 5.88% | 1.34% | 12% | 0.32% | 1.42% | -0.67%
NCc1ccc(-n2c(-c3nonc3N)nc3cnccc32)cc1 | -0.51% | 4.69% | 4.95% | 2.68% | 3.28% | 5.04% | 3.5% | 1.93% | 5.77% | 1.82%
CN(C)CCCNc1nccc(-c2c(-c3ccc(F)cc3)nn3cc(C(F)(F)F)ccc23)n1 | -0.03% | -0.2% | 1.41% | 5.61% | 9.58% | 1.15% | 0.39% | 0.85% | 1.33% | 4.23%
CCS(=O)(=O)c1ccc(OC)c(Nc2ncc(-c3cccc(-c4ccccc4F)c3)o2)c1 | 1.23% | 2.94% | 12.7% | 3.06% | 19% | 14.1% | 61.8% | 1.02% | 7.85% | 6.39%
C[C@@H](Oc1cc(-n2cnc3ccc(OCC4CCN(C)CC4)cc32)sc1C(N)=O)c1ccccc1Cl | 2.34% | 6.45% | 6.29% | 4.83% | 19.8% | 7.13% | 26.1% | 3.05% | 19.8% | 1.86%
CN(C)CCOc1ccc(-c2cc(-c3ccc4c(c3)CCC4=NO)c(-c3ccncc3)o2)cc1 | 0.74% | 0.39% | 1.01% | 0.77% | 11.6% | 2.33% | 20.8% | -1.03% | 0.17% | -1.52%
COc1ccc2ncn(-c3cc(O[C@H](C)c4ccccc4Cl)c(C(N)=O)s3)c2c1 | -3.45% | -2.01% | 0.84% | 1.72% | 7.48% | 3.02% | 24.1% | 0.31% | 1.16% | 8.17%
CN1CCN(CCCNc2nc3ccc(Oc4ccc(NC(=O)Nc5cc(C(F)(F)F)ccc5F)cc4)cc3[nH]2)CC1 | 0.86% | 0.68% | 5.07% | 9.94% | 53.8% | -0.25% | 4.81% | 2.56% | 5.75% | 2.88%
O=C1NC(=O)C(c2cccc(Cl)c2)=C1Nc1ccc(Cl)c(C(=O)O)c1 | -0.32% | 3.38% | 2.84% | 1.75% | 4.22% | 0.16% | 11% | 0.78% | 0.5% | 0.94%
Cc1ccc(C(=O)NC2CCC2)cc1-c1ccc(C(=O)NCC2CC2)cc1 | 0.85% | 3.37% | 2.28% | 2.59% | 1.2% | -0.31% | -1.43% | 1.04% | 1.08% | -0.6%
COc1cccc(/C=N/Nc2ncnc3c2cnn3-c2cccc(OC)c2)c1 | 0.04% | 4.1% | 4.79% | 5.3% | 4.37% | 0.36% | 3.79% | 1.06% | 3.32% | 1.54%
CCN(CC)Cc1ccc(Nc2nccc(-c3cnn4ncccc34)n2)cc1 | -0.45% | 0.83% | 3.21% | 3.9% | 12.2% | 5.27% | 32% | -0.16% | 3.2% | 2.7%
Clc1ccc(CNc2nccc(-c3cnn4ncccc34)n2)cc1 | 1.6% | 3.07% | 7.34% | 0.58% | 4.03% | 2.4% | 14.8% | 0.35% | 3.23% | 1.42%
COc1cc2ncn(-c3cc(OCc4ccccc4C(F)(F)F)c(C(C)=O)s3)c2cc1OC | -5.75% | -0.08% | 5.16% | 1.54% | 8.41% | 0.64% | 23.6% | 1.52% | 3.29% | 2.3%
N#Cc1ccc(Oc2nccc(-c3c(-c4ccc(F)cc4)ncn3C3CCNCC3)n2)cc1 | -3.55% | 2.34% | 5.61% | 3.13% | 8.62% | -0.15% | 2.6% | 0.82% | 2.05% | 2.46%
O=C1Nc2ccc(I)cc2C1=Cc1cc(Br)c(O)c(Br)c1 | 1.56% | 7.04% | 3.72% | 4.71% | 5.55% | 22.7% | 84.5% | 0.67% | 3.22% | 2.97%
NS(=O)(=O)c1ccc(Nc2cc(-c3ccc(O)c(F)c3)n[nH]2)cc1 | -1.99% | -1.66% | 0.4% | 2.97% | 21.7% | -4.31% | 24.3% | -1.31% | -1.02% | 5.68%
